This is part of a sample that, as a whole, favours compounds with a hit. Of some 83,000 tested, about 20% had one in any assay.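 Assay: single dose, 48 h. Readout: percent growth (0 = no net growth; negative = cell death). Active: <10.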 Values without a mark were called inactive. Active and inactive are the calls of the source.
How the values were obtained:
Assay in all cases: NCI-60 one-dose screen, 48 h (100 = growth as untreated, 0 = no growth, -100 = all killed)
Conditions in all cases: 10 µM unless noted
[1] = system: NCI-H23 lung
[2] = system: NCI-H226 lung
[3] = system: NCI-H322M lung
[4] = system: HOP-62 NSCLC
[5] = system: NCI-H460 lung
[6] = system: NCI-H522 lung
[7] = system: A549/ATCC NSCLC
[8] = system: 786-0 renal
[9] = system: COLO 205 colon
[10] = system: DU-145 prostate
[11] = system: K-562 leukemia
[12] = system: MALME-3M melanoma
[13] = system: MDA-MB-231 breast
[14] = system: RXF 393 renal
[15] = system: SF-268 CNS
[16] = system: SF-295 CNS
[17] = system: SF-539 CNS
[18] = system: UACC-257 melanoma
[19] = system: M14 melanoma
[20] = system: HCT-15 colon

Structure (SMILES)	growth [1]	growth [2]	growth [3]	growth [4]	growth [5]	growth [6]	growth [7]	growth [8]	growth [9]	growth [10]	growth [11]	growth [12]	growth [13]	growth [14]	growth [15]	growth [16]	growth [17]	growth [18]	growth [19]	growth [20]
O=C(Nc1ccc(Oc2ccc(NC(=O)Nc3ccc([N+](=O)[O-])cc3)cc2)cc1)Nc1ccc([N+](=O)[O-])cc1	-17.8% (active)	24.4%	22.6%	-25% (active)	2.83% (active)	-15.3% (active)	7.01% (active)	-1.95% (active)	-51.1% (active)	17.3%	-4.47% (active)	-3.45% (active)	35.1%	28.7%	19.7%	22%	24.9%	-20.9% (active)	5.41% (active)	10.3%
C=C(C[C@@](O)(C(=O)Oc1ccccc1)C(=O)C1CCCCC1)c1ccccc1	103%	108%	112%	108%	107%	91.8%	92.2%	98.9%	120%	110%	107%	101%	99.9%	91.4%	99.6%	100%	98.4%	92.8%	106%	109%
CCCc1nn(C)c2c(=O)[nH]c(-c3cc(S(=O)(=O)N4CCN(C)CC4)ccc3OCC)nc12	99%	102%	101%	104%	114%	88.9%	96.2%	98.5%	99.8%	113%	97.9%	102%	90.5%	120%	119%	93%	111%	97.9%	102%	103%
O=C1/C(=C/c2ccc3cccc(Cl)c3n2)SC(=S)N1CCc1ccc(O)cc1	94.1%	86.1%	91.6%	86.7%	99.1%	54.9%	93.6%	94.2%	107%	101%	86.2%	74.7%	79.9%	103%	84.9%	91.9%	86.9%	100%	90.8%	86.1%
COC1=CC(c2ccc[nH]2)=N/C1=C\c1[nH]c(C)c(C(=O)CCC(=O)Oc2ccc3c(c2)CCC2C3CC[C@]3(C)C(=O)CC[C@@H]23)c1C (stereo not given in full)	73.5%	87.6%	81.4%	80.2%	48.3%	57.3%	49.9%	75.8%	87.9%	28.5%	39.2%	103%	1.14% (active)	93.1%	52.6%	86.4%	83.7%	106%	104%	45.6%
COc1ccc2c(c1)[nH]c(=O)c1c3cc(OC)c(OC)cc3cn21	42.5%	44.6%	20.7%	47.4%	6.39% (active)	-2.16% (active)	-22.1% (active)	32.1%	-34.8% (active)	-87.2% (active)	0.148% (active)	56.7%	26.4%	0.926% (active)	9.67% (active)	13.6%	10.7%	82.6%	23.6%	-6.44% (active)
CCN(CC)CCCCNc1c2ccccc2[n+](C)c2c1[nH]c1ccccc12	-35.9% (active)	-11.8% (active)	-35.5% (active)	-3.3% (active)	3.4% (active)	-84.7% (active)	2.8% (active)	-7.1% (active)	-65.9% (active)	-0.206% (active)	-20.8% (active)	-63.9% (active)	-0.507% (active)	-55.6% (active)	-16.2% (active)	-47.1% (active)	-40.6% (active)	-42.6% (active)	-28.4% (active)	80.2%

From PubChem BioAssay (NCI)
